Data on 37 compounds can be found in PubChem BioAssay (NCATS).

Values without a mark were called inactive. Inconclusive results are not listed. Active and inactive are the calls of the source. Calls follow the shape of the dose curve; as a rule, active = well fitted curve in the direction sought with a large enough effect; inconclusive = small, poorly fitted or top-dose-only effect, or another doubt; inactive = no such curve, though single readings can be large; an effect the other way counts as inactive or inconclusive.

ATP-dependent DNA helicase Q1 (Homo sapiens), sequence (P46063 whole entry, looked up): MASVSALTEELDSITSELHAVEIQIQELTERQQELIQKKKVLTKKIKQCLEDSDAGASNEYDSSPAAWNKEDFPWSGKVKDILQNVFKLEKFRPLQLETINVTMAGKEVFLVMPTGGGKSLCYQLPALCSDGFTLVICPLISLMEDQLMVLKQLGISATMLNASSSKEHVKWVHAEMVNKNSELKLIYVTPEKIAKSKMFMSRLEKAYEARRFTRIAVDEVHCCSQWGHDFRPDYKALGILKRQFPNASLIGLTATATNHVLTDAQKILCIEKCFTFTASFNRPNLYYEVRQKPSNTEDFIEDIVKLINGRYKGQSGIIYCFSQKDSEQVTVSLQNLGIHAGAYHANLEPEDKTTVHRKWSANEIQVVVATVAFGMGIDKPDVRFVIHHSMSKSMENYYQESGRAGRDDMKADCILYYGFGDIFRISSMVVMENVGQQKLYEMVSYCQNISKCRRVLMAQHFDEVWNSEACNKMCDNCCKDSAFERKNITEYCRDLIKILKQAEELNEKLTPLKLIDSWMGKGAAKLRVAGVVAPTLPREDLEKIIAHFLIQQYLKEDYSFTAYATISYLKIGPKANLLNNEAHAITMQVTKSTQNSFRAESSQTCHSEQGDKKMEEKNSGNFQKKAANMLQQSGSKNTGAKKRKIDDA
Ferritin light chain (Equus caballus), sequence (P02791 2-175 limits assumed): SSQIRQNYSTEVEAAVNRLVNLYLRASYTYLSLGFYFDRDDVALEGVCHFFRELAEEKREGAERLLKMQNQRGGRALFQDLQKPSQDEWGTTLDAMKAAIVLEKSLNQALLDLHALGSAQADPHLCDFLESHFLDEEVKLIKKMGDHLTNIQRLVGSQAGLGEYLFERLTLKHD

System in one assay: not listed separately
In words: qHTS for differential inhibitors of proliferation of Plasmodium falciparum line HB3 (AID 1886).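 Also: parasites grown with compound for 72 h before SYBR Green readout.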 Also: potency is read from the fitted curve at half-maximal effect.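 As to activity change, negative = inhibition: plate controls were vehicle for no effect and reference inhibitor for full effect.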 As to conditions: Potency: Plasmodium falciparum HB3 proliferation inhibition; series mostly up to 28.7 µM; activity change, negative = inhibition: at the top concentration. (qHTS replaces the single test concentration by a dilution series.)
Take `COc1ccccc1N1CCN(CCCCNC(=O)c2ccc3ccccc3c2)CC1`: the Potency was 5.01 µM (active).
`COc1ccc(NC(=O)c2ccc(-c3ccc(-c4noc(C)n4)cc3C)cc2)cc1N1CCN(C)CC1`: the Potency was 2.82 µM (active).
On to `COC(=O)C(N)Cc1ccc(Cl)cc1` (stereo not given), for which the “activity change, negative = inhibition” value was -4.55%.
As for `O[Si](CCCN1CCCCC1)(c1ccc(F)cc1)C1CCCCC1` (stereo not given), the Potency is 0.0708 µM (active).
With `Cn1ccnc1`, the “activity change, negative = inhibition” value is 5.43%.
As to `Cn1cc(C(F)(F)F)nc1-c1ccc(OCC(O)CNCCOc2ccc(O)c(C(N)=O)c2)cc1` (stereo not given), the Potency is 5.62 µM (active).
Consider `NCC(O)C1CCCCCCC1` (stereo not given), for which the “activity change, negative = inhibition” value is -13.5%.
Still for that read-out and setting: with `N[C@@H](CS(=O)O)C(=O)O` the figure was -3.6%; with `Oc1ccc(Cn2cc[nH]c2=S)cc1`, -9.01%.
For `N#CC(=C(\N)Sc1ccccc1N)/C(C#N)=C(/N)Sc1ccccc1N`, the Potency was 4.47 µM (active).
Consider `CC(C)NCC(O)COc1ccc(CC(N)=O)cc1` (stereo not given), for which the “activity change, negative = inhibition” value is 5.81%.
For `CCC1(O)CC2CN(CCc3c([nH]c4ccccc34)[C@@](C(=O)OC)(c3cc4c(cc3OC)N(C)C3[C@]45CCN4CC=C[C@@](CC)([C@@H](OC(C)=O)[C@]3(O)C(=O)OC)[C@H]45)C2)C1` (stereo not given in full), the Potency is 2.82 µM (active).
Take `O=C(O)/C=C/c1ccc(O)c(O)c1`: the “activity change, negative = inhibition” value was -12.7%.
`CCCCCCN(CCCCCC)C(=O)Cc1c(-c2ccc(F)cc2)[nH]c2ccccc12`: the Potency was 7.08 µM (active).
With `CCCCCCCCCCCCCCCCCCOC[C@H](COP(=O)([O-])OCC[N+](C)(C)C)OC`, the “activity change, negative = inhibition” value was 10.2%.
Regarding `CCCN(CCc1ccccc1)C1CCc2c(O)cccc2C1` (stereo not given), the Potency is 2.51 µM (active).
Consider `COc1ccc(-c2ccc(N)[n+](CCCC(=O)O)n2)cc1`, for which the “activity change, negative = inhibition” value was -6.63%.
`N[C@H](C(=O)O)[C@H]1C[C@@H]1C(=O)O`: the “activity change, negative = inhibition” value is -0.041%.
Consider `CCCCCCCCCC(=O)NC(CN1CCOCC1)[C@H](O)c1ccccc1` (stereo not given in full), for which the Potency was 8.91 µM (active).
The same measure, in the same setting: then `N=C(N)c1ccc(OCCCCCOc2ccc(C(=N)N)cc2)cc1` (tested in a mixture with another compound), with 0.224 µM (active).
Take `CN(C)C(=O)/N=N/C(=O)N(C)C`: the “activity change, negative = inhibition” value is -6.43%.
Still for that read-out and setting: then `CCCCCCCCCCCCCCSCC(=O)O`, with -2.01%.
On to `C=CC[C@H](N)C(=O)O`, for which the “activity change, negative = inhibition” value is 0.193%.
In the case of `CN(C)S(=O)(=O)c1ccc2c(c1)/C(=C/c1cc3c([nH]1)CCCC3)C(=O)N2`, the Potency was 3.98 µM (active).
On to `CCCCC[C@H](CC(=O)NO)C(=O)N[C@H](C(=O)N1CCC[C@H]1CO)C(C)C`, for which the Potency is 2.82 µM (active).
Consider `CCCCS(=N)(=O)CC[C@H](N)C(=O)O` (stereo not given in full), for which the “activity change, negative = inhibition” value was -28.1%.
In the case of `Nc1ncnc2c1c(-c1ccc(Oc3ccccc3)cc1)cn2C1CCCC1`, the Potency was 12.6 µM (active).
Same read-out and setting: then `Cc1ccc([N+](=O)[O-])cc1S(=O)(=O)N(C)C`, with “inactive”.
As to `COc1ccc2c(c1)CCC1C2CC[C@@]2(C)C1CC[C@@H]2NCCCCCCN1C(=O)C=CC1=O` (stereo not given in full), the “activity change, negative = inhibition” value is -1.69%.
For `CC(C)(C)c1cc(/C=C(\C#N)C(N)=S)cc(C(C)(C)C)c1O`, the Potency is 6.31 µM (active).
With `CN1C2CCC1CC(OC(c1ccccc1)c1ccccc1)C2` (stereo not given), the Potency was 6.31 µM (active).
On to `CC(N)(Cc1ccc(O)cc1)C(=O)O` (stereo not given), for which the “activity change, negative = inhibition” value is -6.77%.
For `C=CCN1CCc2cc(O)c(O)cc2C(c2ccccc2)C1` (stereo not given), the Potency is 11.2 µM (active).
Take `CC(N)=O`: the “activity change, negative = inhibition” value is -6.97%.
With `CCN(c1nc(N)c(C(=O)N=C(N)N)nc1Cl)C(C)C`, the Potency was 11.2 µM (active).
Regarding `[Li+]`, the “activity change, negative = inhibition” value was -4.36%.
As for `NCCC1CCCC(CCN)N1` (stereo not given), the “activity change, negative = inhibition” value was -0.104%.

A further assay concerns the target Ferritin light chain (Equus caballus) (UniProt P02791). In words: qHTS Validation Assay for Identification of Novel General Anesthetics (AID 2323). Also: % is scaled to controls: 0 for no effect and ±100 for the full control effect. As to conditions: horse apoferritin, anesthetic-site fluorescent probe displacement; series mostly up to 76.9 µM; activity change, negative = inhibition: at the top concentration. In a few lines:
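Fluorescence at 535 nm (excitation 380 nm) reported loss of 1-AMA binding to horse-spleen apoferritin (10 uM) in PBS with 50% saturated 1-aminoanthracene, after 10 min room-temperature incubation with compound; values from Hill fits of normalized response.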
On to `COc1ccc(NC(=O)c2ccc(-c3ccc(-c4noc(C)n4)cc3C)cc2)cc1N1CCN(C)CC1`, for which the “activity change, negative = inhibition” value was 89%.
Take `COC(=O)C(N)Cc1ccc(Cl)cc1` (stereo not given): the “activity change, negative = inhibition” value was -4.48%.
Regarding `Cn1ccnc1`, the “activity change, negative = inhibition” value is 4.03%.
On the same count and under the same terms, with `Cn1cc(C(F)(F)F)nc1-c1ccc(OCC(O)CNCCOc2ccc(O)c(C(N)=O)c2)cc1` (stereo not given) the figure was 75.4%; with `N[C@@H](CS(=O)O)C(=O)O`, -2.89%; with `CC(C)NCC(O)COc1ccc(CC(N)=O)cc1` (stereo not given), 2.18%.
As to `O=C(O)/C=C/c1ccc(O)c(O)c1`, the “activity change, negative = inhibition” value was 10.5%.
Take `COc1ccc(-c2ccc(N)[n+](CCCC(=O)O)n2)cc1`: the “activity change, negative = inhibition” value was 6.89%.
For the compound `N[C@H](C(=O)O)[C@H]1C[C@@H]1C(=O)O`, the “activity change, negative = inhibition” value was 11.8%.
For the compound `C=CC[C@H](N)C(=O)O`, the “activity change, negative = inhibition” value was -2.86%.
Same read-out and setting: then `CCCCC[C@H](CC(=O)NO)C(=O)N[C@H](C(=O)N1CCC[C@H]1CO)C(C)C`, with -3.73%; and `COc1ccc2c(c1)CCC1C2CC[C@@]2(C)C1CC[C@@H]2NCCCCCCN1C(=O)C=CC1=O` (stereo not given in full), with -4.31%; and `CN1C2CCC1CC(OC(c1ccccc1)c1ccccc1)C2` (stereo not given), with -10.9%.
For the compound `CC(N)(Cc1ccc(O)cc1)C(=O)O` (stereo not given), the “activity change, negative = inhibition” value is 0.552%.
Take `[Li+]`: the “activity change, negative = inhibition” value is -3.67%.
On to `NCCC1CCCC(CCN)N1` (stereo not given), for which the “activity change, negative = inhibition” value was -0.48%.

The next assay concerns the target ATP-dependent DNA helicase Q1 (Homo sapiens) (UniProt P46063). In words: qHTS Validation Assay for Inhibitors of RecQ-Like Dna Helicase 1 (RECQ1) (AID 2353). Also: potency is read from the fitted curve at half-maximal effect.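 As to activity change, negative = inhibition: plate controls were DMSO vehicle for no effect and enzyme-free control for full effect.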 As to conditions: recombinant RECQ1 helicase DNA unwinding assay; series mostly up to 25.6 µM; activity change, negative = inhibition: at the top concentration. In a few lines: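 50 nM RECQ1T1 preincubated 15 min with compound in Tris pH 8.0 buffer with MgCl2, DTT, Tween-20 and 2.5 ug/ml poly(dI-dC); started with 200 nM TAMRA/BHQ-2 forked duplex and 2 mM ATP. Unwinding read as fluorescence (525/598 nm), two reads 2 h apart.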
As for `COc1ccccc1N1CCN(CCCCNC(=O)c2ccc3ccccc3c2)CC1`, the “activity change, negative = inhibition” value is 3.11%.
Take `COc1ccc(NC(=O)c2ccc(-c3ccc(-c4noc(C)n4)cc3C)cc2)cc1N1CCN(C)CC1`: the “activity change, negative = inhibition” value was -3.47%.
On to `COC(=O)C(N)Cc1ccc(Cl)cc1` (stereo not given), for which the “activity change, negative = inhibition” value was -7.08%.
Take `O[Si](CCCN1CCCCC1)(c1ccc(F)cc1)C1CCCCC1` (stereo not given): the “activity change, negative = inhibition” value was -4.38%.
As for `Cn1ccnc1`, the “activity change, negative = inhibition” value was -4.34%.
Take `Cn1cc(C(F)(F)F)nc1-c1ccc(OCC(O)CNCCOc2ccc(O)c(C(N)=O)c2)cc1` (stereo not given): the “activity change, negative = inhibition” value is 2.27%.
Still for that read-out and setting: then `NCC(O)C1CCCCCCC1` (stereo not given), with 0.0705%; and `N[C@@H](CS(=O)O)C(=O)O`, with 2.86%; and `Oc1ccc(Cn2cc[nH]c2=S)cc1`, with 1.62%.
Same read-out and setting: then `N#CC(=C(\N)Sc1ccccc1N)/C(C#N)=C(/N)Sc1ccccc1N`, with -7.74%.
For the compound `CC(C)NCC(O)COc1ccc(CC(N)=O)cc1` (stereo not given), the “activity change, negative = inhibition” value is -2.33%.
Consider `CCC1(O)CC2CN(CCc3c([nH]c4ccccc34)[C@@](C(=O)OC)(c3cc4c(cc3OC)N(C)C3[C@]45CCN4CC=C[C@@](CC)([C@@H](OC(C)=O)[C@]3(O)C(=O)OC)[C@H]45)C2)C1` (stereo not given in full), for which the “activity change, negative = inhibition” value was -19.1%.
Still for that read-out and setting: then `O=C(O)/C=C/c1ccc(O)c(O)c1`, with 0.15%; and `CCCCCCN(CCCCCC)C(=O)Cc1c(-c2ccc(F)cc2)[nH]c2ccccc12`, with -20.2%.
As for `CCCCCCCCCCCCCCCCCCOC[C@H](COP(=O)([O-])OCC[N+](C)(C)C)OC`, the “activity change, negative = inhibition” value is -5.02%.
On to `CCCN(CCc1ccccc1)C1CCc2c(O)cccc2C1` (stereo not given), for which the “activity change, negative = inhibition” value is 1.58%.
Turning to `COc1ccc(-c2ccc(N)[n+](CCCC(=O)O)n2)cc1`, the “activity change, negative = inhibition” value is 3.77%.
Consider `N[C@H](C(=O)O)[C@H]1C[C@@H]1C(=O)O`, for which the “activity change, negative = inhibition” value was -1.88%.
As for `CCCCCCCCCC(=O)NC(CN1CCOCC1)[C@H](O)c1ccccc1` (stereo not given in full), the “activity change, negative = inhibition” value was -7.61%.
Consider `N=C(N)c1ccc(OCCCCCOc2ccc(C(=N)N)cc2)cc1` (tested in a mixture with another compound), for which the “activity change, negative = inhibition” value was 35.8%.
Consider `CN(C)C(=O)/N=N/C(=O)N(C)C`, for which the “activity change, negative = inhibition” value is -8.74%.
In the case of `CCCCCCCCCCCCCCSCC(=O)O`, the “activity change, negative = inhibition” value was -18.6%.
Consider `C=CC[C@H](N)C(=O)O`, for which the “activity change, negative = inhibition” value was -3.76%.
As for `CN(C)S(=O)(=O)c1ccc2c(c1)/C(=C/c1cc3c([nH]1)CCCC3)C(=O)N2`, the “activity change, negative = inhibition” value was 17.9%.
Take `CCCCC[C@H](CC(=O)NO)C(=O)N[C@H](C(=O)N1CCC[C@H]1CO)C(C)C`: the “activity change, negative = inhibition” value is -13.1%.
On to `CCCCS(=N)(=O)CC[C@H](N)C(=O)O` (stereo not given in full), for which the “activity change, negative = inhibition” value was -3.12%.
With `Nc1ncnc2c1c(-c1ccc(Oc3ccccc3)cc1)cn2C1CCCC1`, the “activity change, negative = inhibition” value is -13.6%.
As for `Cc1ccc([N+](=O)[O-])cc1S(=O)(=O)N(C)C`, the Potency result is “inactive”.
For the compound `COc1ccc2c(c1)CCC1C2CC[C@@]2(C)C1CC[C@@H]2NCCCCCCN1C(=O)C=CC1=O` (stereo not given in full), the “activity change, negative = inhibition” value is -3.16%.
Same read-out and setting: with `CC(C)(C)c1cc(/C=C(\C#N)C(N)=S)cc(C(C)(C)C)c1O` the figure was -11.1%; with `CN1C2CCC1CC(OC(c1ccccc1)c1ccccc1)C2` (stereo not given), 2.19%.
With `CC(N)(Cc1ccc(O)cc1)C(=O)O` (stereo not given), the Potency was 11.2 µM (active).
Consider `C=CCN1CCc2cc(O)c(O)cc2C(c2ccccc2)C1` (stereo not given), for which the “activity change, negative = inhibition” value is 1.96%.
Consider `CC(N)=O`, for which the “activity change, negative = inhibition” value is -19.1%.
For `CCN(c1nc(N)c(C(=O)N=C(N)N)nc1Cl)C(C)C`, the “activity change, negative = inhibition” value is 19.7%.
`[Li+]`: the “activity change, negative = inhibition” value was 1.4%.
The same measure, in the same setting: then `NCCC1CCCC(CCN)N1` (stereo not given), with 5.61%.
